Here are results for 7 sequences from article PMC4081100, “A DNA-binding-site landscape and regulatory network analysis for NAC transcription factors in Arabidopsis thaliana”.

Test in all cases: universal protein binding microarray (PBM); transcription factors of Arabidopsis thaliana; high values mean tight binding
Conditions in all cases: protein: recombinant; tags: GST; chain copies: 2; dsDNA, one strand shown

One assay has as its target T1, GST-ANAC092(1-176) (Arabidopsis thaliana, UniProt Q9FKA0 1-176).
T1 sequence: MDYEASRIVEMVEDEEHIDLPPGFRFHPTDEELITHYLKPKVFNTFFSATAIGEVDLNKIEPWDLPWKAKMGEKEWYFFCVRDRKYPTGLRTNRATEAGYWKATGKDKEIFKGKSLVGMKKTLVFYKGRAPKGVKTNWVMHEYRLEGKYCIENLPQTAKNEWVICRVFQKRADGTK
The method, boiled down: (§1)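 GST-tagged NAC-domain, full-length or DNA-binding-domain proteins were induced in cells, with zinc acetate added for zinc-finger proteins. They were purified on glutathione–Sepharose 4B and quantified by A280 or anti-GST western blot. Each was applied at 200 to 500 nM final, in duplicate, to custom all-10-mer Agilent 4 × 180K arrays made double-stranded by primer extension, with gapped and ungapped 8-mers scored. Binding is the normalised enrichment score (E-score).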

The target of another assay is GST-NTL6(1-168) (Arabidopsis thaliana, UniProt Q9SCK6 1-168). The method, boiled down:
as §1

For a further assay, the target named is T2, GST-ANAC019 NAC domain (Arabidopsis thaliana, UniProt Q9C932 14-162).
T2 sequence: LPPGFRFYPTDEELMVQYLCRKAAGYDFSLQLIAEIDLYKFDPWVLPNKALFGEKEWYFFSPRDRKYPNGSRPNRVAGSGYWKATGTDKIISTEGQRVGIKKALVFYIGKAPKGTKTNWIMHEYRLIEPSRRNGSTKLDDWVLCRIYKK
An outline of the steps: as §1

For the next assay, the target named is T3, GST-ANAC055(1-171) (Arabidopsis thaliana, UniProt Q9LDY8 1-171).
T3 sequence: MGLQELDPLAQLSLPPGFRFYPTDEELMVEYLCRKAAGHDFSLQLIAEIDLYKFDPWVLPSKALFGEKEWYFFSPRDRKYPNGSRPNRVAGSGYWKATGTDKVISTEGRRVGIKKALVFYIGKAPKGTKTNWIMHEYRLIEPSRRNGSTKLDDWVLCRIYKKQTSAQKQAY
An outline of the steps: as §1

The target of another assay is T4, GST-ATAF1 NAC domain (Arabidopsis thaliana, UniProt Q39013 7-158).
T4 sequence: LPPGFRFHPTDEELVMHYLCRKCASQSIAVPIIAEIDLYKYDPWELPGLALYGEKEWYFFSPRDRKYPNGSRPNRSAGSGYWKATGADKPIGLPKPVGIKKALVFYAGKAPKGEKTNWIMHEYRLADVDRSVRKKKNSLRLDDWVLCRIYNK
The method, boiled down:
as §1

In assay [1] the target is T5, GST-ANAC092(1-285) full length (Arabidopsis thaliana, UniProt Q9FKA0 1-285).
T5 sequence: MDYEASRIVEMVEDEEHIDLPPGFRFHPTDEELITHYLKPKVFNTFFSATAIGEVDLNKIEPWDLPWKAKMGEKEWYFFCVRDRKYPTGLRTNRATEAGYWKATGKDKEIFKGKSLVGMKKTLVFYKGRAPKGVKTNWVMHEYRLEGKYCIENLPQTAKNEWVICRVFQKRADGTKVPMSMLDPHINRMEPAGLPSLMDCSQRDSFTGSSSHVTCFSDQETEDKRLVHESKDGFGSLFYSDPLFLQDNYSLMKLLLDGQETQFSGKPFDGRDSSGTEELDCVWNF
The method, boiled down: as §1

The target of another assay is T6, GST-NST2(1-184) (Arabidopsis thaliana, UniProt Q9M274 1-184).
T6 sequence: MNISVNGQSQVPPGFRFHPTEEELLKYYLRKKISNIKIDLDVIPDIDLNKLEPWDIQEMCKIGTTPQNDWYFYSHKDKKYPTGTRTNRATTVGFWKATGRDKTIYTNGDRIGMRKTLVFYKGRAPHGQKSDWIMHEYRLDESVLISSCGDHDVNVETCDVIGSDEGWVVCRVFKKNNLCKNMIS
The method, boiled down: as §1

The next assay deals with T7, GST-SND1(1-203) (Arabidopsis thaliana, UniProt Q9LPI7 1-203).
T7 sequence: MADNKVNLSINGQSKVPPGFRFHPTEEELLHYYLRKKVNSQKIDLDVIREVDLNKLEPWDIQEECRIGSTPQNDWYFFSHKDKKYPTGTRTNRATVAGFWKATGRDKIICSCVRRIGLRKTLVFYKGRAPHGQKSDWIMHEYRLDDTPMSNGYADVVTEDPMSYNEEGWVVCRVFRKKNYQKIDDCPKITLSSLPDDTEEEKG
An outline of the steps: as §1

The next assay addresses T8, GST-VND3 NAC domain (Arabidopsis thaliana, UniProt Q9FH59 12-162).
T8 sequence: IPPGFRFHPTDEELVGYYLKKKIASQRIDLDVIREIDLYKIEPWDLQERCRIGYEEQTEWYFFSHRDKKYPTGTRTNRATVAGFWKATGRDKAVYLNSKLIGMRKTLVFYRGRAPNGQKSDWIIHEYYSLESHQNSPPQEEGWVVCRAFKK
An outline of the steps:
as §1

The target in a further assay is T9, GST-VND7 NAC domain (Arabidopsis thaliana, UniProt Q9C8W9 9-158).
T9 sequence: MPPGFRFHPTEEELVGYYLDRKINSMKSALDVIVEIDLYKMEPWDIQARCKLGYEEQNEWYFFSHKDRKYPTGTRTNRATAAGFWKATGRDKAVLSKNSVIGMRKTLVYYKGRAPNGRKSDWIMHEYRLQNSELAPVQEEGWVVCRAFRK
The method, boiled down:
as §1

In another assay the target is T10, GST-NTL8 NAC domain (Arabidopsis thaliana, UniProt Q9XIN7 14-156).
T10 sequence: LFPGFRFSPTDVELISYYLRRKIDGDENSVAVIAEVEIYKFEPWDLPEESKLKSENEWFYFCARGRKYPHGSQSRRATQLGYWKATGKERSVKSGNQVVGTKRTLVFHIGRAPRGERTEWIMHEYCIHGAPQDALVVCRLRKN
The method, boiled down:
as §1

The target of another assay is T11, GST-NAP(1-166) (Arabidopsis thaliana, UniProt O49255 1-166).
T11 sequence: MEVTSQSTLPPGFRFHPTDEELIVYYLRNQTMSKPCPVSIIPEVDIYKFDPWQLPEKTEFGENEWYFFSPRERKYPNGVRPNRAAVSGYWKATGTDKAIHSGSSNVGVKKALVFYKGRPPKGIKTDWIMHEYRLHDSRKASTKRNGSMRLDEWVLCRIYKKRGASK
An outline of the steps: as §1

GST-NTL6(1-168), sequence (Q9SCK6 1-168): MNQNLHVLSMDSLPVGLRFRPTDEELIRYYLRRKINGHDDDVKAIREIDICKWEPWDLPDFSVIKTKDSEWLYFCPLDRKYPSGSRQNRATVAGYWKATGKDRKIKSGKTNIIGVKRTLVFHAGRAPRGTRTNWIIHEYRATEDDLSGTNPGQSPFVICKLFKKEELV

Consider GTTGAGTA, for which the binding signal worked out at 0.305 E-score with GST-ANAC092(1-176); 0.152 E-score with GST-NTL6(1-168); 0.0635 E-score with GST-ANAC019 NAC domain; 0.0864 E-score in the assay with GST-ANAC055(1-171); 0.139 E-score with GST-ATAF1 NAC domain; 0.386 E-score in assay [1]. In addition, the binding signal with GST-NST2(1-184) was 0.279 E-score; with GST-SND1(1-203), 0.419 E-score; in the assay with GST-VND3 NAC domain, 0.0828 E-score; in the assay with GST-VND7 NAC domain, 0.108 E-score.

Consider AAAGGAAA, for which the binding signal was 0.196 E-score with GST-ANAC092(1-176); 0.284 E-score with GST-NTL6(1-168); 0.105 E-score with GST-ANAC019 NAC domain; 0.11 E-score with GST-ANAC055(1-171); 0.153 E-score with GST-ATAF1 NAC domain; 0.0862 E-score in assay [1]. The binding signal came out at 0.179 E-score in the assay with GST-NST2(1-184); 0.457 E-score with GST-NTL8 NAC domain; 0.225 E-score with GST-SND1(1-203); 0.166 E-score with GST-VND3 NAC domain; 0.134 E-score with GST-VND7 NAC domain.

As to GCGTATAA, the binding signal was determined as 0.375 E-score with GST-ANAC092(1-176); 0.0699 E-score in the assay with GST-NTL6(1-168); 0.0915 E-score with GST-ANAC019 NAC domain; 0.23 E-score in the assay with GST-ANAC055(1-171); 0.229 E-score with GST-ATAF1 NAC domain; 0.409 E-score in assay [1]. Besides, the binding signal was 0.181 E-score with GST-NAP(1-166); 0.285 E-score in the assay with GST-NST2(1-184); 0.11 E-score with GST-NTL8 NAC domain; 0.399 E-score with GST-SND1(1-203); 0.213 E-score with GST-VND3 NAC domain; 0.161 E-score in the assay with GST-VND7 NAC domain.

Take GAAGTAAA: the binding signal with GST-ANAC092(1-176) was 0.214 E-score; with GST-NTL6(1-168), 0.409 E-score; with GST-ANAC019 NAC domain, 0.0501 E-score; with GST-ANAC055(1-171), 0.107 E-score; in the assay with GST-ATAF1 NAC domain, 0.211 E-score; in assay [1], 0.305 E-score. The binding signal came out at 0.224 E-score with GST-NST2(1-184); 0.222 E-score in the assay with GST-NTL8 NAC domain; 0.329 E-score with GST-SND1(1-203); 0.179 E-score with GST-VND3 NAC domain; 0.18 E-score in the assay with GST-VND7 NAC domain.

For the sequence AGGGAAAA, the binding signal with GST-ANAC092(1-176) is 0.22 E-score; in the assay with GST-NTL6(1-168), 0.201 E-score; in the assay with GST-ANAC019 NAC domain, 0.131 E-score; with GST-ANAC055(1-171), 0.111 E-score; with GST-ATAF1 NAC domain it was 0.187 E-score; in assay [1], 0.0865 E-score. Further, the binding signal with GST-NAP(1-166) is 0.117 E-score; with GST-NTL8 NAC domain, 0.416 E-score; in the assay with GST-SND1(1-203) it was 0.115 E-score; with GST-VND3 NAC domain it was 0.0874 E-score; in the assay with GST-VND7 NAC domain, 0.192 E-score.

For ACAAGTAA, the binding signal with GST-ANAC092(1-176) was determined as 0.41 E-score; with GST-NTL6(1-168), 0.25 E-score; with GST-ANAC019 NAC domain it was 0.125 E-score; in the assay with GST-ANAC055(1-171) it was 0.236 E-score; with GST-ATAF1 NAC domain, 0.238 E-score; in [1], 0.439 E-score. Besides, the binding signal with GST-NST2(1-184) amounted to 0.288 E-score; in the assay with GST-SND1(1-203), 0.257 E-score; in the assay with GST-VND3 NAC domain, 0.249 E-score; with GST-VND7 NAC domain, 0.0784 E-score.

Consider GGAAGTAA, for which the binding signal worked out at 0.249 E-score in the assay with GST-ANAC092(1-176); 0.404 E-score with GST-NTL6(1-168); 0.151 E-score with GST-ANAC019 NAC domain; 0.104 E-score in the assay with GST-ANAC055(1-171); 0.123 E-score in the assay with GST-ATAF1 NAC domain; 0.307 E-score in assay [1]. Besides, the binding signal in the assay with GST-NST2(1-184) is 0.248 E-score; with GST-NTL8 NAC domain, 0.203 E-score; with GST-SND1(1-203), 0.259 E-score; with GST-VND3 NAC domain, 0.133 E-score; in the assay with GST-VND7 NAC domain, 0.0641 E-score.
